For the experiment, the system named is Leishmania donovani. Description: Leishmania intramacrophage assay. It is filed as functional, organism-based. Also noted: scale not given: in the data most compounds retested in dose-response had high values.

SMILES strings stand for the structures. Out of some 69,000 compounds screened, about 1,000 (1.4%) showed an effect of 50% or more. Shown is part of a subset that was picked to be rich in strong results.

Take `CCN1CCN(C[C@@H]2CN(c3ncc(Cl)cc3F)C[C@@H]2CO)CC1`: the “Percent Effect” value (30.3 µM, […]) is 46.16%.
Still for that read-out and setting: then `CCN1CCN(C[C@@H]2CN(c3ncccc3Cl)C[C@@H]2CO)CC1`, with 25.54%; and `CCN1CCN(C[C@@H]2CN(c3ncc(Cl)cc3Cl)C[C@@H]2CO)CC1`, with 62.72%; and `O=C(NCCc1nccs1)[C@H](c1ccccc1)n1cnnn1`, with 10.58%.
Still for that read-out and setting: then `Nc1cc(-c2c[nH]nc2C2CCN(C(=O)C3CCCC3)C2)ccn1` (centres undefined), with 42.83%.
For `Cc1c[nH]nc1C1CCN(C(=O)C2CCOCC2)C1` (centres undefined), where the note is “30.3 µM, […]”, the “Percent Effect” value is reported as -3.336%.
For the compound `CC(C)CNc1cc(-c2c[nH]nc2C2CCN(C(=O)C3CC3)C2)ccn1` (centres undefined), the “Percent Effect” value (30.3 µM, […]) stood at 60.8%.
Still for that read-out and setting: in the case of `CC(C)OCC(=O)N1CCC(c2ncncc2-c2ccnc(N)c2)C1` (centres undefined) it was -5.314%.
As for `CCCNc1cc(-c2c[nH]nc2C2CCN(C(=O)C3CCC3)C2)ccn1` (centres undefined), the “Percent Effect” value (30.3 µM, […]) came out at 53.3%.
On the same count and under the same terms, in the case of `Nc1cc(-c2c[nH]nc2C2CCCCN2C(=O)C2CCCC2)ccn1` (centres undefined) it was 12.99%.
Still for that read-out and setting: then `Cc1c[nH]nc1C1CCN(C(=O)C2CCCC2)C1` (centres undefined), with -28.74%; and `CC(=O)N1CCC(c2n[nH]cc2-c2ccnc(N)c2)C1` (centres undefined), with 29.98%.
Same read-out and setting: then `CC(C)Nc1cc(-c2c[nH]nc2C2CCN(C(=O)C3CCC3)C2)ccn1` (centres undefined), with 63.06%.
Regarding `CN1CCC(c2n[nH]cc2-c2ccnc(N)c2)C1` (centres undefined), the “Percent Effect” value (30.3 µM, […]) stood at 52.81%.
As to `CC(C)Nc1cc(-c2c[nH]nc2C2CCN(C(=O)C3CC3)C2)ccn1` (centres undefined), the “Percent Effect” value (30.3 µM, […]) was 49.22%.
Consider `CC(C)N1CCC(c2n[nH]cc2-c2ccnc(N)c2)C1` (centres undefined), for which the “Percent Effect” value (30.3 µM, […]) stood at 28.17%.
Still for that read-out and setting: in the case of `COCCNC(=O)[C@H]1CN(Cc2cccs2)C[C@H]2OCC[C@@H]12.O=C(O)C(F)(F)F` it was -23.24%; in that of `Cn1cc(-c2cc(C(F)(F)F)nn2CCC#N)cn1`, -0.6212%.
Regarding `CCCn1nccc1-c1nccnc1CC1CCN(C(C)=O)CC1`, the “Percent Effect” value (30.3 µM, […]) is recorded as -24.99%.
With `NCCn1nc(C2CCN(C(=O)CC3CCCCC3)C2)c2nccnc21` (centres undefined), under “30 µM, 30.03 µM”, the “Percent Effect” value was -5.021%.
Consider `Nc1ccc(C(=O)N2C[C@@H]3CC[C@H](C2)N(Cc2ccccc2)C3)cn1`, for which the “Percent Effect” value (30.3 µM, […]) turned out to be 19.02%.
On the same count and under the same terms, then `COC1COC2(CCN(CC3CC3)CC2)C1.O=C(O)C(F)(F)F` (centres undefined), with 18.41%.
Take `COCCC(=O)N1C[C@@H](c2ccc(F)c(F)c2)[C@@]2(CCCC(=O)N2)C1`: for the setting “30.3 µM, […]”, the “Percent Effect” value is 28.03%.
On the same count and under the same terms, in the case of `COC(=O)N1CCCC(C(=O)NCCc2c[nH]c3cc(C)ccc23)C1` (centres undefined) it was 6.757%.
`Cc1ccc(C2CSCCN2C(=O)c2ccc(C(N)=O)cc2)o1` (centres undefined): where the note is “30 µM, 30.03 µM”, the “Percent Effect” value is recorded as 7.343%.
With `Cc1nccnc1N1C[C@H](NC(=O)CNS(C)(=O)=O)[C@@H](C2CC2)C1`, the “Percent Effect” value (30.3 µM, […]) turned out to be 8.886%.
For the compound `Cn1nc(C(=O)N2CCOCC2)c2c1CN(CC1CCC1)C2`, the “Percent Effect” value (30.3 µM, […]) turned out to be 23.43%.
The same measure, in the same setting: then `Cn1nc(C(=O)N2CCCC2)c2c1CN(CC1CCOCC1)C2`, with -0.9877%.
Regarding `Cn1nc(C(=O)N2CCOCC2)c2c1CN(CC1CC1)C2.O=C(O)C(F)(F)F.O=C(O)C(F)(F)F`, where the note is “30.3 µM, […]”, the “Percent Effect” value amounted to 55.32%.

The values are drawn from ChEMBL document CHEMBL3988442, “University of Dundee, Small-Polar-MMV Screening Library” (2021).
